About 79,000 compounds went through this panel and 15% of them were active in at least one assay; those are over-represented in the sample as a whole. Activity calls are given as the source filed them. Rule as the data show it: active = growth inhibition above about 70%; inactive = the rest.
Assays:
[1] = NCI Yeast Anticancer Drug Screen. Data for the rad50 strain (AID 155);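 also: 0% = growth of vehicle-only cultures of the same strain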; settings: S. cerevisiae rad50 strain growth inhibition, stronger effect = higher value
Summary of the method: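 Genetically altered yeast (DNA repair pathway); compound treatment; growth inhibition vs vehicle ctrl.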

[2] = NCI Yeast Anticancer Drug Screen. Data for the mec2-1 strain (AID 157); settings: S. cerevisiae mec2-1 strain, stronger effect = higher value
Summary of the method: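 Compounds were applied to mec2-1 yeast cells. Their growth was then compared with that of vehicle-treated cultures to give growth inhibition.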

[3] = NCI Yeast Anticancer Drug Screen. Data for the sgs1 mgt1 strain (AID 161);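 also: 0% = growth of cultures given vehicle only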; settings: S. cerevisiae sgs1 mgt1 strain, stronger effect = higher value
Summary of the method: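 Growth of a repair-deficient yeast mutant was monitored after compound treatment and expressed as inhibition relative to vehicle-treated cultures.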

[4] = NCI Yeast Anticancer Drug Screen. Data for the cln2 rad14 strain (AID 165);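 also: 0% = growth equal to vehicle treated cultures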; settings: S. cerevisiae cln2 rad14 strain, stronger effect = higher value
Summary of the method: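 Strain: cln2 rad14 yeast, altered in cell cycle control and DNA damage repair. Read-out: growth inhibition vs vehicle.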

[5] = NCI Yeast Anticancer Drug Screen. Data for the bub3 strain (AID 167); settings: S. cerevisiae bub3 mutant strain, stronger effect = higher value
Summary of the method: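 Yeast carrying a defined mutation is treated with each compound, and growth is compared with that of vehicle-exposed cells to give inhibition.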

[6] = NCI Yeast Anticancer Drug Screen. Data for the mlh1 rad18 strain (AID 175); settings: S. cerevisiae mlh1 rad18 strain growth inhibition, stronger effect = higher value
Summary of the method: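 A repair-deficient yeast strain is exposed to test compound, and growth is scored relative to vehicle-treated controls.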

[7] = at 5.0 µM (retest, dose inferred, filed as 0.5)
[8] = at 50.0 µM (retest, dose inferred, filed as 5.0)

Measured: growth inhibition

[O-]c1c(-c2cccc3ccccc23)sc(-c2cccc3ccccc23)[n+]1-c1ccccc1
inactive: [1]; [7] 5% | [2]; [7] 10% | [2]; at 50.0 µM 55.2% | [3]; [7] 8% | [3]; at 50.0 µM 50.1% | [4]; [7] -2% | [4]; at 50.0 µM 52.6% | [5]; [7] -2% | [5]; at 50.0 µM 46.1% | [6]; [7] 5%
active: [1]; [8] 92% | [1]; at 50.0 µM 70.7% | [2]; [8] 95% | [3]; [8] 92% | [4]; [8] 93% | [5]; [8] 93% | [6]; [8] 92% | [6]; at 50.0 µM 78.7%

CCCCCCCCCCCC(=O)C(=O)c1ccc(O)cc1O
inactive: [1]; [7] 52% | [4]; [7] 25% | [5]; [7] 45%
active: [1]; [8] 88% | [1]; at 50.0 µM 93.8% | [2]; [7] 87% | [2]; [8] 93% | [2]; at 50.0 µM 97.3% | [3]; [7] 91% | [3]; [8] 92% | [3]; at 50.0 µM 96.4% | [4]; [8] 84% | [4]; at 50.0 µM 95.5% | [5]; [8] 90% | [5]; at 50.0 µM 95.8% | [6]; [7] 87% | [6]; [8] 92% | [6]; at 50.0 µM 96.7%

Cc1cc(N)c2cc(OCCOc3ccc4nc(C)cc(N)c4c3)ccc2n1
inactive: [1]; [7] 68% | [2]; [7] 69%
active: [1]; [8] 91% | [1]; at 50.0 µM 97.5% | [2]; [8] 94% | [2]; at 50.0 µM 95.2% | [3]; [7] 77% | [3]; [8] 93% | [3]; at 50.0 µM 92.5% | [4]; [7] 71% | [4]; [8] 92% | [4]; at 50.0 µM 84.7% | [5]; [7] 79% | [5]; [8] 95% | [5]; at 50.0 µM 93.7% | [6]; [7] 91% | [6]; [8] 94% | [6]; at 50.0 µM 95.2%

CCOC(=O)/C(C#N)=C\c1cccc2ccccc12
inactive: [1]; [7] 13% | [1]; [8] 57% | [2]; [7] 1% | [3]; [7] 5% | [4]; [7] -17% | [4]; [8] 27% | [4]; at 50.0 µM -12.4% | [5]; [7] -4% | [5]; [8] 40% | [6]; [7] -2%
active: [1]; at 50.0 µM 84% | [2]; [8] 91% | [2]; at 50.0 µM 92.3% | [3]; [8] 75% | [3]; at 50.0 µM 91.8% | [5]; at 50.0 µM 96.2% | [6]; [8] 94% | [6]; at 50.0 µM 95.7%

NC(=Nc1cc2ccccc2c2ccccc12)Nc1cc2ccccc2c2ccccc12
inactive: [4]; [7] 45% | [5]; [7] 35%
active: [1]; [7] 87% | [1]; [8] 97% | [1]; at 50.0 µM 85.8% | [2]; [7] 91% | [2]; [8] 99% | [2]; at 50.0 µM 77.2% | [3]; [7] 89% | [3]; [8] 99% | [3]; at 50.0 µM 95.3% | [4]; [8] 96% | [4]; at 50.0 µM 95% | [5]; [8] 97% | [5]; at 50.0 µM 97.7% | [6]; [7] 97% | [6]; [8] 97% | [6]; at 50.0 µM 97.5%

O=[N+]([O-])c1cccc2c1[nH]c1c(-c3ccccc3)nccc12
inactive: [1]; [7] 2% | [2]; [7] 4% | [2]; at 50.0 µM 47.8% | [3]; [7] 4% | [4]; [7] 0% | [4]; [8] 67% | [5]; [7] 1% | [5]; [8] 67% | [5]; at 50.0 µM 40% | [6]; [7] 0%
active: [1]; [8] 83% | [1]; at 50.0 µM 87.8% | [2]; [8] 83% | [3]; [8] 93% | [3]; at 50.0 µM 81% | [4]; at 50.0 µM 80.3% | [6]; [8] 89% | [6]; at 50.0 µM 89.8%

From PubChem BioAssay (NCI)
